The values that follow come from PubChem BioAssay.

The nature of experiment [1]: Wnt pathway potentiators raising nuclear beta-catenin – imaging, WNT3A-conditioned medium, mouse C2C12, NPC library, primary screen (AID 1117326; in the data active = nuclear beta-catenin stimulation mostly above about 4.2%, no sharp cut-off; inactive = mostly below about 10%). The settings on record: stronger effect = higher value.
A short description of experiment [2]: stimulators of insulin release from INS-1E, primary screen, cell-based, 5 mM glucose, NPC library (AID 1117329;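 active = compound raises insulin release from rat beta cells at 5 mM glucose, no numeric limit stated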). As to conditions: rat INS-1E insulin secretion, at 10 µM, stronger effect = higher value.
A short description of experiment [3]: growth inhibition of GSK3B-pretreated HCT116 cells – cell-based, CellTiter-Glo, 0.2 to 20 µM (AID 1117336;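 active = compounds lowering colon cancer cell viability after pretreatment blocking the GSK3B kinase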). The settings on record: HCT116 viability after GSK3B inhibitor, at 20 µM, stronger effect = higher value. (In general: ATP-based viability assays read luminescence as a measure of living cells.)
The nature of experiment [4]: inhibition of endothelial tube formation, primary screen, imaging, VEGF stimulated, CD31 staining, tube area, NPC library (AID 1117340;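 active = compound that reduces growth-factor-driven endothelial tube area in a mixed cell culture, no cutoff stated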). As to conditions: VEGF-stimulated ADSC/ECFC co-culture, at 10 µM, stronger effect = higher value.
A short description of experiment [5]: GLP1 release stimulators, primary, NCI-H716, NPC library (AID 1117341;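 active = compound raises GLP1 secretion from the human gut endocrine cells, with no numeric limit stated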). The settings on record: NCI-H716 cells, at 10 µM, stronger effect = higher value.
Experiment [6] is described as follows: HCT116 colon cancer cell growth inhibition, primary screen, CellTiter-Glo luminescence, NPC library (AID 1117342;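 active = compounds that lower survival of HCT116 colon cancer cells in the luminescence readout, no numeric limit stated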). The settings on record: at 20 µM (top of the series).
The nature of experiment [7]: reduced SW480 viability measured with CellTiter-Glo, NPC library, primary (AID 1117343;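 active = compounds that lower viability of the colon cancer cells in the luminescence readout, with no numeric limit stated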). As to conditions: CellTiter-Glo luminescence; at 20 µM (top of the series) unless noted.
Experiment [8] can be described thus: NPC library primary testing for decreased DLD-1 cell viability via CellTiter-Glo (AID 1117346;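 active = compounds that lower survival of DLD-1 colon cancer cells in the luminescence readout, no cutoff given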). The settings on record: DLD-1 viability, CellTiter-Glo luminescence; at 20 µM (top of the series).
Experiment [9] relates to Aerobactin synthetase IucA (Klebsiella pneumoniae). The experiment is described as follows: inhibition of K. pneumoniae IucA enzyme – biochemical, Tocris library, absorbance (AID 1345561; call rule not given here;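 note: 100% = enzyme without compound and 0% = no enzyme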). The settings on record: purified IucA enzyme assay, absorbance (OD) read-out; stronger effect = lower value;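 tested at 8 µM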.
Experiment [10] concerns the target NAD(+) hydrolase SARM1 (Homo sapiens) (UniProt Q6SZW1). The experiment is described as follows: blocking NAD cleavage by SARM1 SAM-TIR – cell lysate, NAD-Glo luminescence (AID 1508614;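 active = compound whose remaining NAD level is above about 45 nM, limit read from the data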;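 note: higher remaining NAD means stronger inhibition of SARM1 NADase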). The settings on record: SAM-TIR HEK293T lysate NADase, at 1 µM, stronger effect = higher value.
The nature of experiment [11]: galactose survival enhancers in mitochondrial complex I cybrids – cell-based, galactose medium, ATP luminescence, primary screen (AID 1645843;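 active = z-score of at least 1.8 in each of two replicates, scored against plate mean and spread of sample wells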;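 note: positive z means more ATP and so rescue of galactose-driven cybrid death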). The settings on record: complex I mutant cybrid cells, 72 h, stronger effect = higher value.
Experiment [12] can be described thus: P. berghei load reduction in hepatocytes – cell-based, HepG2, luciferase luminescence, HepG2 viability, primary screen (AID 624349; in the data active = parasite load remaining mostly below about 12%, no sharp cut-off; inactive = mostly above about 10%;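 note: 100% = mean of DMSO negative control wells on the same plate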). The settings on record: P. berghei liver stage in HepG2, luciferase luminescence, concentration not given here; parasite load remaining: stronger effect = lower value; viability: measured here: HepG2 viability without parasites.
Experiment [13] in a line: viability loss in pontine glioma line – cell-based, SU-DIPG-XVII, MIPE5.0, CellTiter-Glo, qHTS, dose response (AID 1347060; cut-off not given, nearly all actives have AC50 up to about 26 µM). The settings on record: CellTiter-Glo ATP luminescence.
A short description of experiment [14]: viability loss in pontine glioma line – cell-based, SU-DIPG-XIII, MIPE4.0, CellTiter-Glo, qHTS, dose response (AID 1347061; cut-off not given, nearly all actives have AC50 up to about 37 µM;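 note: cells exposed to compound for 48 hours before readout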). The settings on record: CellTiter-Glo ATP luminescence.
Experiment [15] is described as follows: viability loss in pontine glioma line – cell-based, SU-DIPG-IV, MIPE4.0, CellTiter-Glo, qHTS, dose response (AID 1347063; cut-off not given, nearly all actives have AC50 up to about 30 µM;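 note: compound exposure lasted 48 hours before the viability readout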). As to conditions: CellTiter-Glo ATP luminescence.
Experiment [16] can be described thus: growth inhibition of DIPG cells – cell-based, MIPE5.0 library, qHTS (AID 1347068; cut-off not given, nearly all actives have IC50 up to about 30 µM). As to conditions: SU-DIPG-XXV viability. On the technique in general: In qHTS, concentration-response curves come from the screen itself.
Experiment [17] can be described thus: viability loss with induced miR-34 in A549 – imaging, A549 dox-inducible miR-34, nuclei and caspase counts, primary screen (AID 1347080). The settings on record: A549 miR-34 inducible, Hoechst nuclei count, 48 h.
A short description of experiment [18]: MELAS cybrid and Rieske KO viability enhancers – cell-based, MELAS cybrids, Rieske KO mouse fibroblasts, CellTiter-Glo, primary screen (AID 1508586;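 active = mean z-score across replicates of 1.96 or higher in either the MELAS or the Rieske mutant cell line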;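 note: z relative to plate mean and SD of compound and empty wells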). The settings on record: low glucose.
[19] abbreviates: stronger effect = lower value, cell number ratio, induced over uninduced.
The mark [20] stands for this setting: measured here: relative caspase fold change +Dox/-Dox.
The mark [21] stands for this setting: measured here: total cells with miR-34 induction, stronger effect = lower value.
The mark [22] stands for this setting: measured here: total cells without miR-34 induction.
Where [23] appears, read: MELAS cybrid survival, CellTiter-Glo 48 h, stronger effect = higher value.
Where [24] appears, read: Rieske KO mouse fibroblast survival, CellTiter-Glo 72 h.

Where “and” joins values, the source holds several entries; their conditions need not be identical. Equal values may be shown once. Inconclusive results are not listed. Calls of active or inactive are those of the source.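 Rule for the calls, unless noted: active = compounds whose cell count with miR-34 switched on is under 0.7 times the count with it off; inactive = the rest.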 Where a SMILES comes first, the peptide text is derived from it. [ ]: non-standard residue; d: D form. The star is where a group is joined. Sta = CC(C)C[C@H](N)[C@@H](O)CC(=O)O; Isovaleryl = CC(C)CC(=O)*

NAD(+) hydrolase SARM1 (Homo sapiens), sequence (Q6SZW1 whole entry, looked up): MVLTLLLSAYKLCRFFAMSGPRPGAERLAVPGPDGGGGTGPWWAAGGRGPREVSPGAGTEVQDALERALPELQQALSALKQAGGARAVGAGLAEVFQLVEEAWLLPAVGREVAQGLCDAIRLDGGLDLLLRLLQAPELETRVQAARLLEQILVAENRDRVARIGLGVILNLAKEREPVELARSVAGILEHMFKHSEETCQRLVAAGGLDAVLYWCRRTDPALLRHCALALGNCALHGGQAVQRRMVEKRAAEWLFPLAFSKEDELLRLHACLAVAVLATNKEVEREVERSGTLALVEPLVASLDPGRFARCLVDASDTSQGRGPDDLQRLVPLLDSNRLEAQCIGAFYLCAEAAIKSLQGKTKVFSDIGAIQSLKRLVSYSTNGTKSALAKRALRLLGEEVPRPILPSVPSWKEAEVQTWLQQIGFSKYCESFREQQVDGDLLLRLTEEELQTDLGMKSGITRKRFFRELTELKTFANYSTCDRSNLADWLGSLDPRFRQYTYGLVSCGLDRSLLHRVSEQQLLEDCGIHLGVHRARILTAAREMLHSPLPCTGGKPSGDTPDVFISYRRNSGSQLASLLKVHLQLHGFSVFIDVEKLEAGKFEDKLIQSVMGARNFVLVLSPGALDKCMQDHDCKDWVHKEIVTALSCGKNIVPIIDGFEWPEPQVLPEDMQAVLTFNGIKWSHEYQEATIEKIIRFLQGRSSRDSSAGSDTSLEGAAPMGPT

One may read the remaining activity as the signal under treatment as a percentage of the control signal. With `CCCCCCCCCCCCCCCC(=O)NCCO`, the nuclear beta-catenin stimulation is 2.2% (inactive) in experiment [1] (at 10 µM) and 8.9% in [1] (stimulation, at 2 µM). In addition, the insulin secretion stimulation in experiment [2] was 4.7% (inactive). The viability decrease in [3] is -7.4% (inactive). Further, the tube area decrease in experiment [4] was -5.7% (inactive). Also, the GLP1 secretion stimulation in experiment [5] is -1.8% (inactive). Further, the inhibition of viability in experiment [6] is 1.3% (inactive). Besides, the viability decrease (inhibition) is -42.2% (inactive) in experiment [7] and -11.2% (inactive) in experiment [8]. Further, the remaining activity in [9] is 113% (inactive). Moreover, the remaining NAD in [10] is 10 nM (inactive). In experiment [11], the z-score is 0.05 (inactive).

As a reminder, the viability is a read-out of living cells in per cent, often relative to untreated cells. On to `CCN[C@H]1C[C@H](C)S(=O)(=O)c2sc(S(N)(=O)=O)cc21`, for which, in experiment [12], the parasite load remaining was 70.8% (inactive) and 54% (inactive). Besides, the viability in experiment [12] is 73% and 119%. For the same molecule, the nuclear beta-catenin stimulation in [1] (at 10 µM) is 0.6% (inactive); in experiment [1] (stimulation, at 2 µM), 1.7%. Also, the insulin secretion stimulation in [2] is 2.65% (inactive). In experiment [3], the viability decrease was 10.3% (inactive). Besides, the tube area decrease in [4] was -2.8% (inactive). Further, the GLP1 secretion stimulation in experiment [5] is 2.1% (inactive). Besides, the inhibition of viability in experiment [6] is 4.1% (inactive). Further, the viability decrease (inhibition) in experiment [7] was -12.1% (inactive); in experiment [8], 3.2% (inactive). In addition, the molecule was called inactive in experiment [13], in [14], in experiment [15] and in experiment [16]. Besides, the fold change in [17] (setting [19]) is 0.888 (inactive) and 0.89 (inactive); in experiment [17] (setting [20]) it was 0.692 and 0.631. Further, the cell count in [17] (setting [21]) was 8830 and 9540; in experiment [17] (setting [22]) it was 9940 and 10700. The z-score in experiment [18] (setting [23]) was -0.0417 (inactive) and -1.04 (inactive); in experiment [18] (setting [24]), -0.635 and -0.666; in [11], 0.255 (inactive).

Regarding `O=C(O)Cn1c(C(=O)Nc2nc(-c3ccccc3Cl)cs2)cc2ccccc21`, the nuclear beta-catenin stimulation in experiment [1] (at 10 µM) was 0.7% (inactive); in [1] (stimulation, at 2 µM), -0.5%. Moreover, the insulin secretion stimulation in [2] was 0.05% (inactive). Further, the viability decrease in experiment [3] is 104% (active). For the same molecule, the tube area decrease in [4] was 47.9% (active). Also, the GLP1 secretion stimulation in experiment [5] was 5.4% (inactive). For the same molecule, the inhibition of viability in [6] is 72.1% (active). Moreover, the viability decrease (inhibition) in [7] is 102% (active); in experiment [8], 60.6% (active). Also, the remaining activity in [9] is 99.8% (inactive). Further, the figures for the fold change in [17] (setting [19]) and in [17] (setting [20]) were 0.989 (inactive) and 1.35, respectively. Besides, the cell count in experiment [17] (setting [21]) was determined as 8300; in experiment [17] (setting [22]), 8400. For the same molecule, the z-score in experiment [11] was 1.2 (inactive).

As to `CC(C)CC(=O)N[C@H](C(=O)N[C@H](C(=O)N[C@@H](CC(C)C)[C@@H](O)CC(=O)N[C@@H](C)C(=O)N[C@@H](CC(C)C)[C@@H](O)CC(=O)O)C(C)C)C(C)C` (Isovaleryl-VV[Sta]A[Sta]-OH), the parasite load remaining in experiment [12] is 101% (inactive). For the same molecule, in [12], the viability worked out at 102%. Also, the nuclear beta-catenin stimulation is -1.6% (inactive) in experiment [1] (at 10 µM) and -0.3% in [1] (stimulation, at 2 µM). Moreover, the insulin secretion stimulation in experiment [2] was 4.9% (inactive). For the same molecule, in experiment [3], the viability decrease is -3.4% (inactive). The tube area decrease in experiment [4] is -25.1% (inactive). Further, the GLP1 secretion stimulation in experiment [5] is 0.5% (inactive). The inhibition of viability in experiment [6] was 4% (inactive). Also, the viability decrease (inhibition) in [7] was -0.3% (inactive); in [8] it was 13% (active). Also, the call in [13], in experiment [14], in experiment [15] and in experiment [16] was inactive. Further, the fold change in experiment [17] (setting [19]) is 0.91 (inactive) and 1.02 (inactive); in experiment [17] (setting [20]), 1.28 and 1.09. Besides, the cell count in experiment [17] (setting [21]) was 7720 and 5130; in experiment [17] (setting [22]), 8480 and 5040. Moreover, the z-score in experiment [18] (setting [23]) is -1.11 (inactive); in experiment [18] (setting [24]) it was -0.328.
